This is a sample that favours compounds with a hit; in the whole collection about 10% have one here.
BAZ2B inh: blocks human BAZ2B | Q9UIF8 | AlphaScreen BAZ2B-H3K14Ac peptide displacement | Potency, µM (titrated, usually from 114 µM), without a hit: at the highest dose activity change, negative = inhibition, usual class: inhibitors | 360,000 tested, 4.4% active | AID 504333; also: potency is read from the fitted curve at half-maximal effect; % is scaled to controls: 0 for no effect and ±100 for the full control effect; nearly all actives have a fitted effect of over 60% in size
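BAZ2B (50 nM) with biotin-H3(5-23)K14Ac peptide (50 nM) in PBS pH 7.4, 0.01% Tween-20, preformed 30 min, then compound 30 min at room temperature; top concentration 110uM. AlphaScreen streptavidin donor/nickel chelate acceptor beads (10 ug/mL final), 20 min dark, signal read.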
JMJD2A Tudor: inhibitors of human JMJD2A Tudor domain; O75164; AlphaScreen JMJD2A-Tudor / H3K4me3 peptide binding; Potency, µM (top dose mostly 114 µM), for inactives: at the highest dose activity change, negative = inhibition, hits mostly inhibitors; 390,000 tested, 4.4% active; AID 504339; also: potency is read from the fitted curve at half-maximal effect; % is scaled to controls: 0 for no effect and ±100 for the full control effect; nearly all actives have a fitted effect of over 50% in size
CtBP-E1A blk: inhibitors of CtBP/E1A interaction; AlphaScreen GST-E1A/His-CtBP binding, 1536-well; hits give low values; activity change, % (concentration not given with the values); 340,000 tested, 0.49% active; AID 651724; in the data active = activity change below about -65%; inconclusive = mostly about -30% to -63%; also: % is scaled to controls: 0 for no effect and ±100 for the full control effect
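Protein mix (5X: 125 nM each GST-E1A, His-CtBP) was incubated with pinned compound 2 h at 37 deg C in dark, in 50 mM Tris pH 8.0 buffer with 300 mM NaCl. Glutathione donor and nickel acceptor beads followed; AlphaScreen signal read after 1 h.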
HP1b chromo inh: blocks HP1-beta chromodomain binding to methylated histone tails | P83916 | AlphaScreen HP1-beta / biotin-H3K9me3 peptide binding | Potency, µM (series often up to 114 µM), for inactives: top-dose activity change, negative = inhibition, hits mostly inhibitors | 390,000 tested, 0.56% active; also: potency is read from the fitted curve at half-maximal effect; nearly all actives have a fitted effect of over 70% in size
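Compound inhibition of the preformed complex between 50 nM HP1-beta and 50 nM biotinylated H3K9me3 peptide was read by AlphaScreen. Buffer was PBS pH 7.4 with 0.01% Tween-20. Incubations ran 30 min at room temperature, with 10 ug/mL donor/acceptor beads.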
Six1-Eya2 inh: Six1/Eya2 interaction inhibition. AlphaScreen GST-Six1/His-Eya2 binding, biochemical; hits give low values. activity change, % (concentration not given with the values). Q15475+O00167. 360,000 tested, 0.56% active; in the data active = activity change below about -65%; inconclusive = mostly about -30% to -63%; also: % is scaled to controls: 0 for no effect and ±100 for the full control effect
Target sequence (O00167 whole entry, looked up): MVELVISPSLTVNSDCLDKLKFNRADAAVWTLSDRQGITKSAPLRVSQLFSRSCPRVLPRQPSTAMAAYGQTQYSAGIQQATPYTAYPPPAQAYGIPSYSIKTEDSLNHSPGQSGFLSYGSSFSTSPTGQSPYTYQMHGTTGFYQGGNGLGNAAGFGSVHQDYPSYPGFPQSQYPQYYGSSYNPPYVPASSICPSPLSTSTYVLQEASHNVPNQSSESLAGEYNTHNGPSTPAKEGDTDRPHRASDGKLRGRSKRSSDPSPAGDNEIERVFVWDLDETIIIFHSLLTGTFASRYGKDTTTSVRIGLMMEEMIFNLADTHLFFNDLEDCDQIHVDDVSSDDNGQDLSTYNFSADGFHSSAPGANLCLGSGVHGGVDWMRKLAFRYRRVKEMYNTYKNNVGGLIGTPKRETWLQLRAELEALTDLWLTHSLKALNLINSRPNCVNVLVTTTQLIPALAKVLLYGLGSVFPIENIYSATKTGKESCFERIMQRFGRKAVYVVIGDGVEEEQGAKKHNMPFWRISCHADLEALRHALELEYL
Target sequence (Q15475 whole entry, looked up): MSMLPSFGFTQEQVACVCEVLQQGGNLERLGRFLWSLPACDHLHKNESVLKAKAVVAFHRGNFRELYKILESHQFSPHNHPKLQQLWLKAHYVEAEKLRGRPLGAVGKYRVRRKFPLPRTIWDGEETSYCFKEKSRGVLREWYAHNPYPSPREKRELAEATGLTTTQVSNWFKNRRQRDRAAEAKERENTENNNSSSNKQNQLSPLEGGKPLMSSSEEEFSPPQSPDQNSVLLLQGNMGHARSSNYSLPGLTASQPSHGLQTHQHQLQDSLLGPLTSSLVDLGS
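GST-Six1 + His-Eya2 (5X stock: 250/500 nM); Tris pH 8.0, 300 mM NaCl, 0.05% BSA, 0.02% Tween 20; GSH donor/Ni acceptor beads; 1 h 37 °C dark; AlphaScreen readout.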
G9a inh: blocks human histone lysine methyltransferase G9a; G9a H3K9 monomethylation, AlphaScreen, 2 h; Potency, µM (titrated, usually from 102 µM), without a hit: top-dose activity, negative = inhibition, usual class: inhibitors; 350,000 tested, 8.8% active; AID 504332; also: potency is read from the fitted curve at half-maximal effect; % is scaled to controls: 0 for no effect and ±100 for the full control effect; nearly all actives have a fitted effect of over 75% in size
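Using a bead-based AlphaScreen, monomethylated H3K9 product from 2 h room-temperature reactions (G9a 20 nM, peptide 500 nM, SAM 20 uM) was detected with 0.5 ug/mL rabbit anti-H3K9me1 antibody.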
* = called active by the depositor; ? = inconclusive; . = no result given; ! = not confirmed by another sample; [ ] = another dose, or the depositor's remark. Unless noted, calls follow the shape of the dose curve; as a rule, active = well fitted inhibition curve with a large enough effect; inconclusive = small, poorly fitted or top-dose-only effect; inactive = no such curve, though single readings can be large or run the other way.

SMILES	BAZ2B inh	JMJD2A Tudor	CtBP-E1A blk	HP1b chromo inh	Six1-Eya2 inh	G9a inh
CCOc1ccc(/C=C/c2nc(C#N)c(N(C)C)o2)cc1	?	-20.4%	.	24.7%	.	-33.5%[59 µM]
CN(C)c1ccc(C=NNc2ccccn2)c(Cl)c1	.	-25.7%	-13.0	16.7%	2.9	.
CCOC(=O)N1CCN(S(=O)(=O)c2ccc(C(=O)N(CCN(CC)CC)c3nc4ccc(C)cc4s3)cc2)CC1	?	?	-5.0	-18.0%	-7.4	50.1µM*
COc1ccc(/C=N/c2c(-c3ccco3)nc3ccccn23)cc1OC	?	-33.8%	?	-6.3%	-17.0	70.8µM*
CCCSc1ncc(Cl)c(C(=O)Nc2c(C(=O)Nc3ccc(C)cc3)oc3ccccc23)n1	0.7%	-10.8%	.	40.9%	.	8.3%[59 µM]
CN(CC(=O)Nc1ccc(OC(F)(F)F)cc1)C1CCCCC1	?	-8.1%[11.4 µM]	8.5	-3.5%	8.2	?
COc1cc(OC)cc(C(=O)NC(=S)NNC(=O)[C@H]2C[C@@H]2c2ccccc2)c1	-19.4%	?	?	-22.8%	-5.0	20µM*
CCc1nnc(NC(=O)c2cc(OC)c(OC)cc2[N+](=O)[O-])s1	0.0%	10.7%[57.1 µM]	7.0	36.9%	-1.4	.
COc1cc(OC)cc(C(=O)NC(=S)Nc2ccc(N3CCCC3)cc2)c1	?	?	-6.8	?	-29.8	10µM*
O=S(=O)(Nc1cccc2cccnc12)c1ccc2ccccc2c1	.	-8.9%	.	20.9%	.	.
CCc1c(C)sc(NC(=O)c2cc(C)on2)c1C#N	1.6%	-9.3%	2.6	4.7%	1.5	.
CCOc1ccc(Oc2ccccc2NC(=O)CN2C(=O)NC3(CCCC3)C2=O)cc1	-0.3%	-9.0%	2.9	10.9%	2.1	56.2µM*
CC(=O)N1CCc2c(sc3c2c(=O)n(-c2ccccc2)c(=O)n3CC(=O)Nc2ccccc2C)C1	-15.3%	-9.8%	.	18.2%	.	-12.8%[59 µM]
CCOc1ccc(-n2nc(CO)c(C(=O)NCC(C)O)n2)cc1 (stereo not drawn)	3.3%	-13.8%	.	11.4%	.	3.1%[59 µM]
OCCN1CCN(c2ncnc3c2c(-c2ccccc2)cn3-c2ccc(F)cc2)CC1	?	?	-2.0	-16.6%	-13.1	-44.2%
CCN(CC)CCOC(=O)c1ccc(N/C=C(/C#N)c2nc(-c3cccc(OC)c3)cs2)cc1	?	-11.4%	-8.4	10.6%	-2.3	28.2µM*
CCOCCCN1CN(Cc2ccco2)CNC1=S	-24.9%	-7.6%	-1.5	-8.1%	3.4	15.8µM*
CCOC(=O)C1=C(CC)OC(N)=C(C#N)C1c1ccc(OC)cc1OC (stereo not drawn)	-3.6%	-18.5%	-0.6	32.7%	-1.4	-12.3%[59 µM]
COc1cc(C2NC(C(=O)O)Cc3c2[nH]c2ccccc32)cc(OC)c1OC (stereo not drawn)	79.4µM*	56.2µM*	5.0	-1.7%	-1.0	?
CCOC(=O)c1cccc(NC(=O)CSc2ncc3c(n2)-c2ccc(Cl)cc2N(Cc2ccccc2)S3(=O)=O)c1	-9.3%	-13.3%	.	-5.0%	.	?
CCC(=O)N1c2ccccc2CC1C(=O)NCCc1cc(OC)c(OC)c(OC)c1 (stereo not drawn)	-21.3%	-15.6%	.	29.7%	.	1.0%[59 µM]
FC(F)Oc1ccc(-c2csc(=Nc3cccnc3)n2CC2CCCO2)cc1 (stereo not drawn)	44.7µM*	-28.0%[57.1 µM]	-9.0	?	-12.0	?
O=C(O)c1ccccc1-c1ccc(C(F)(F)F)cc1	.	.	.	.	.	0.9%[12.7 µM]
O=C(Oc1ccccc1F)c1nc(SCc2ccc(F)cc2)ncc1Cl	19.7%	8.8%	.	45.4%	.	23.1%[59 µM]
COc1ccccc1CNc1nc(-c2ccco2)nn1S(C)(=O)=O	-19.3%	-1.3%	.	27.8%	.	-9.7%[59 µM]
SMILES	BAZ2B inh	JMJD2A Tudor	CtBP-E1A blk	HP1b chromo inh	Six1-Eya2 inh	G9a inh
CC(C)(C)c1nc2ccc(NS(=O)(=O)c3ccc(F)c(F)c3F)cc2[nH]1	-10.5%	-9.9%	5.6	47.9%	13.6	31.6µM*
CC(=O)c1cccc(CN2CCCC(C(=O)c3ccc4c(c3)OCO4)C2)c1 (stereo not drawn)	-14.8%	-21.7%	-9.8	23.6%	-2.3	.
CC1=Nn2c(nnc2-c2cc(-c3ccccc3)n[nH]2)SC1	11.1%	0.4%	4.7	43.4%	3.2	14.1µM*
Cn1c(CSCc2ccccc2)n[nH]c1=S	-7.7%	7.94µM*	5.9	11.9%	3.4	7.94µM*
Cc1ccc(N/C=C(\C#N)c2ccc(OCCCF)cc2)cc1	?	-15.8%	-0.4	5.8%	-12.9	44.7µM*
O=C(N/N=C/c1ccnc2ccccc12)c1ccccc1O	-14.4%	100µM*	-5.9	1.1%	?	3.9%
COc1ccc2c(c1)C(C)=CC(C)(C)N2S(=O)(=O)c1ccc(C)cc1	-20.4%	-12.8%[57.1 µM]	0.0	9.3%	2.6	86.8%
Cc1c(C2=CCN(S(=O)(=O)c3ccc(Cl)cc3)CC2)c2ccccc2n1CC(=O)N1CCCC1	?	-25.2%	.	13.3%	.	-4.8%[59 µM]
O=C(CN1CCCC1)Nc1ccc(OC(F)(F)F)cc1	?	0.794µM*	3.5	?	-1.9	.
NC(=S)N/N=C/c1cccc(O)c1O	8.91µM*	28.2µM*	-93.2*	25.6%	-79.9*	?
COc1ccc(NC(=S)NC(=O)/C=C/c2cccs2)cc1	-12.2%	-19.6%	-8.1	19.3%	-26.8	?
COc1ccc(S(=O)(=O)N/N=C\c2ccccc2F)cc1	-2.3%	-2.7%	-22.9	41.3%	-5.0	39.8µM*
CCOC(=O)c1c(N)sc(C(N)=O)c1C	-4.5%	5.3%	-3.8	?	-3.6	?
Cc1c(Cl)cccc1NC(=O)CCCn1nc(C)c2sc3ccccc3c2c1=O	4.4%	-34.8%	.	43.3%	.	?
COc1cc2c(cc1OC)C(CC#N)=NC(C)(C)C2	-7.6%	-20.3%	-11.3	-4.7%	-1.3	?
COc1ccc(CCn2c(-c3ccc(Cl)cc3)n[nH]c2=S)cc1OC	?	-20.8%	4.7	36.3%	-0.6	2.24µM*
CCOC(=O)CNC(=O)CSc1nc(-c2ccccc2)ns1	-5.1%	-11.7%	21.8	-24.4%	16.5	10µM*
COc1ccc(-c2sc3ccccc3c2C#Cc2cncn2C)cc1	.	?	.	-1.4%	-3.9	.
Cc1ccc(C)c(N2CCN(C(=O)CCS(=O)(=O)c3cc4c(cc3Cl)NC(=O)CO4)CC2)c1	-4.3%	-16.1%	.	11.8%	.	9.6%[59 µM]
C=CCOc1c(Br)cc(CNn2cn[nH]c2=S)cc1OC	-10.9%	79.4µM*	-16.1	21.6%	3.1	-130.9%[59 µM]

High-throughput results deposited in PubChem BioAssay by National Center for Advancing Translational Sciences (NCATS).
